From PubChem
GC-B act: GC-B (human) receptor activation. P20594. HEK293-GC-B cells, CNP EC30, cGMP TR-FRET; 0% at EC30 CNP, 100% saturating CNP. activation, % at 10 µM. 370,000 compounds, 0.11% hits. AID 1920062;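 active means activation at 10 µM reaching about 35% in either raw or pattern-adjusted values, limit read from the data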
Neddylation inh: inhibitors of human cullin neddylation; inhibition, % at 25 µM; P61081+Q13564; AID 651699; 360,000 compounds, 0.58% hits; TR-FRET cullin neddylation, biochemical; in the data active means inhibition above about 36%
GC-A act: GC-A (human) enzyme activation; P16066; activation, % at 10 µM; AID 1671463; 370,000 compounds, 0.14% hits; HEK293 GC-A cells, cGMP TR-FRET, EC30 ANP; 0% at EC30 ANP, 100% saturating ANP; in the data active means activation above about 40%
NOD2 RIPK2 PPI: blocks binding of human NOD2 to RIPK2; O43353; CHO BLA complementation NOD2-RIPK2, CCF4 ratio; inhibition, % at 4.98 µM; 360,000 compounds, 0.38% hits; in the data active means inhibition above about 21%;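 further: 0% = vehicle only and 100% = reference blocker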
TLR4 MyD88 comp: TLR4-MyD88 interaction inhibition in cells; AID 861; inhibition, % at 8.4 µM; 200,000 compounds, 0.18% hits; O00206+Q99836; HeLa CL3-4 TLR4/MyD88 BLA complementation, FRET ratio; in the data active means inhibition above about 25%;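 further: 0% = vehicle and 100% = reference inhibitor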
Target sequence (O00206 whole entry, looked up): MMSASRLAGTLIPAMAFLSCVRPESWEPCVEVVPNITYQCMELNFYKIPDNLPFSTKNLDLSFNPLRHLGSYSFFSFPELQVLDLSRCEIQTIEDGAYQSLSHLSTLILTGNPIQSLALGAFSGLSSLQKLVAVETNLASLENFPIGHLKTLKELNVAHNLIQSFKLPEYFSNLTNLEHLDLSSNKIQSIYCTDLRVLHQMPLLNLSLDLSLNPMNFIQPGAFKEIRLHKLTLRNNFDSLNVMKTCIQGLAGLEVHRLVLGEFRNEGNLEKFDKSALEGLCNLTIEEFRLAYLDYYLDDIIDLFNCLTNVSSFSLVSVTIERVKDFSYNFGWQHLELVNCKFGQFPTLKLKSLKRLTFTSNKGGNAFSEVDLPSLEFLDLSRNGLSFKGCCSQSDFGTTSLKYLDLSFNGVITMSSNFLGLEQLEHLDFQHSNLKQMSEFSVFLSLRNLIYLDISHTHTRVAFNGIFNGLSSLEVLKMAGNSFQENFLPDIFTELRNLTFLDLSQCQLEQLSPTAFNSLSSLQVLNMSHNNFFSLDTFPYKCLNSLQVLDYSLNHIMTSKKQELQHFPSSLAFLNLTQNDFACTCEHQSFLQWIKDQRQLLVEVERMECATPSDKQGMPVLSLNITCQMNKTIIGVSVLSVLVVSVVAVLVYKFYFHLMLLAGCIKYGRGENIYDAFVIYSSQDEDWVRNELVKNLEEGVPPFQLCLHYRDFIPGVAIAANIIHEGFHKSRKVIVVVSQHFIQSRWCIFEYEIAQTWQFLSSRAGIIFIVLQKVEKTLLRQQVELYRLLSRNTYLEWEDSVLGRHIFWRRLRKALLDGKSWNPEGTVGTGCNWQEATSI
Target sequence (Q99836 whole entry, looked up): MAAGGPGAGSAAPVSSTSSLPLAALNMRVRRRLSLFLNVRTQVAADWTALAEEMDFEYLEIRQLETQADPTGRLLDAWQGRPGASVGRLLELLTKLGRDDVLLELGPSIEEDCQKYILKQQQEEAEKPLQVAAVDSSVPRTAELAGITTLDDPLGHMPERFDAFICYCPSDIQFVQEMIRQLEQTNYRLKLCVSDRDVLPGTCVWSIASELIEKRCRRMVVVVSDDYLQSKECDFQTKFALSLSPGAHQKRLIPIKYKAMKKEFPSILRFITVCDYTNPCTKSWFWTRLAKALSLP
TLR9-MyD88 block: blocks human TLR9 binding to MyD88 | Q9NR96+Q99836 | CHO BLA complementation TLR9-MyD88, CCF4 FRET ratio | inhibition, % at 4.98 µM | 340,000 compounds, 0.21% hits | AID 504734;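 active means inhibition above the mean over all tested compounds plus 3 SD, cut at about 21% in these data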;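 further: 0% = DMSO only wells and 100% = clavulanate BLA inhibitor control wells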
TLR9-MyD88 cf: TLR9-MyD88 interaction inhibition, confirmation. shares compounds with TLR9-MyD88 block. CHO TLR9/MyD88 BLA complementation, CCF4 FRET ratio. inhibition, % at 4.98 µM. 680 compounds, 51% hits. AID 540250;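 active means mean inhibition across three repeats above about 21% taken from the earlier screen, limit read from the data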;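 further: blue over green emission ratio reports constitutive TLR9 MyD88 association via BLA complementation; 0% = DMSO vehicle wells and 100% = clavulanate BLA inhibitor wells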
BLA counter: beta-lactamase reporter inhibition, counter-screen artifact | inhibition, % at 4.98 µM | CHO-BLA cells, CCF4 FRET ratio, BLA reporter | shares compounds with TLR9-MyD88 block | AID 540251 | 680 compounds, 7% hits;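 active means mean inhibition above a 50% cutoff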;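 further: counterscreen of TLR9-MyD88 hits on CMV-driven BLA in CHO-K1 cells; 0% = DMSO alone and 100% = clavulanate blocking BLA; higher means less blue over green ratio so more BLA blockade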
TLR9 CHO tox: counter-screen for TLR9-MyD88 inhibitors: cytotoxicity in CHO cells. AID 588336. shares compounds with TLR9-MyD88 block. inhibition, % at 4.98 µM. luminescence. 680 compounds, 39% hits; in the data active means inhibition above about 11%
Active calls of the source: *. Compounds with a hit are over-represented: about 1.2% of the library has one in this group of screens.

`CC(C)(C)c1ccc(C2=CC(c3ccccc3F)n3ncnc3N2)cc1` (configuration not stated) gave GC-B act -4, Neddylation inh 37, GC-A act 1, NOD2 RIPK2 PPI 15, TLR9-MyD88 block 22*, TLR9-MyD88 cf -4, BLA counter -8 and TLR9 CHO tox 5.
`Nc1nc(COC(=O)C2CC(=O)N(Cc3ccccc3Cl)C2)nc(Nc2ccccc2)n1` (configuration not stated) gave GC-B act -3, Neddylation inh 16, GC-A act -4, NOD2 RIPK2 PPI 2 and TLR9-MyD88 block 2.
Screening Cc1ccc2oc(C(=O)NCC3CCOCC3)c(C)c2c1 returned GC-B act -6, Neddylation inh -2, GC-A act -1, NOD2 RIPK2 PPI 1 and TLR9-MyD88 block -2.
COc1ccc(OC)c(S(=O)(=O)N2CCN(c3ccccc3)CC2)c1 was read as GC-B act -7, Neddylation inh -8, GC-A act -8, NOD2 RIPK2 PPI 0 and TLR9-MyD88 block -5.
COc1ccc2c(C#N)c3ccccn3c2c1 was read as GC-B act -9, GC-A act -9, NOD2 RIPK2 PPI 11, TLR4 MyD88 comp 24, TLR9-MyD88 block 21*, TLR9-MyD88 cf 5, BLA counter 8 and TLR9 CHO tox 7.
For COc1ccc(OC)c(/C=C/c2nc3ccccc3[nH]c2=O)c1 the results were GC-B act -2, GC-A act -2, NOD2 RIPK2 PPI 14, TLR9-MyD88 block 28*, TLR9-MyD88 cf 30*, BLA counter 32 and TLR9 CHO tox 0.
CC1CCCCC1NC(=O)COC(=O)CN1C(=O)c2ccccc2C1=O (configuration not stated) was read as GC-B act -1, Neddylation inh -1, GC-A act -6, NOD2 RIPK2 PPI 8 and TLR9-MyD88 block 2.
Screening CCOC(=O)CS(=O)(=O)c1nc(-c2ccc(F)cc2)cc(C(F)(F)F)n1 returned Neddylation inh -21, NOD2 RIPK2 PPI 69*, TLR4 MyD88 comp 7, TLR9-MyD88 block 42*, TLR9-MyD88 cf 37*, BLA counter 14 and TLR9 CHO tox 99*.
COc1cc(C(=O)Nc2scc(-c3ccc(C)cc3)c2C(=O)O)cc(OC)c1OC was read as GC-B act 3, GC-A act 2, NOD2 RIPK2 PPI -3 and TLR9-MyD88 block -6.
For O=Nc1onc(-c2ccc([N+](=O)[O-])cc2)c1NO the results were GC-B act -8, Neddylation inh -27, GC-A act -10, NOD2 RIPK2 PPI 2, TLR4 MyD88 comp 7, TLR9-MyD88 block 36*, TLR9-MyD88 cf 4, BLA counter 2 and TLR9 CHO tox 0.
`C[C@H]1[C@@H](N(C)C)CC[C@@]23CCCN2C(=O)CCC[C@@H]13` gave GC-B act -7 and GC-A act 0.
Screening Cc1ccc(-c2cc(NC(=O)c3ccccc3)on2)cc1 returned GC-B act -5, Neddylation inh 27, GC-A act -2, NOD2 RIPK2 PPI -6, TLR9-MyD88 block 24*, TLR9-MyD88 cf 2, BLA counter 0 and TLR9 CHO tox -2.
`Cc1cc(=O)n2ccccc2c1C#N` gave GC-B act -2, GC-A act 3, NOD2 RIPK2 PPI 3, TLR4 MyD88 comp 11 and TLR9-MyD88 block 7.
For Cc1ccccc1C(=O)N(C)[C@H]1C[C@H]2c3[nH]c4c(-c5ccccc5)cccc4c3CCN2C[C@H]1[C@H](C)O the results were GC-B act 3 and GC-A act -5.
